# Values joined by “and” are separate entries in the source; they are usually repeats but may differ in a detail not shown here. Identical values can stand only once. Results filed as inconclusive are left out. A call without a number means that no potency is given here. Active and inactive are the calls of the source. Unless noted, calls follow the shape of the dose curve; as a rule, active = well fitted cell-killing curve with a large enough effect; inconclusive = small, poorly fitted or top-dose-only effect; inactive = flat fitted curve, though single readings scatter.
# Key:
# [1] = Cell Viability - LYMP2-025 (AID 976); also: series mostly up to about 92 µM
# How it was run: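 CellTiter-Glo luminescence (cellular ATP) after 24 h compound exposure at 37 C; LYMP2-025 human lymphoblastoid cells, 2500/well, complete medium. Tetraoctylammonium bromide positive control. AC50 by Hill equation fit of qHTS concentration-response.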
# [2] = Cell Viability - LYMP2-002 (AID 977); also: series mostly up to about 92 µM
# How it was run: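 In this qHTS viability screen, 2500 human lymphoblastoid cells per well receive compound for 24 hr at 37 C, and luciferase-based ATP luminescence gives the viability signal. Tetraoctylammonium bromide serves as positive control.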
# [3] = Cell Viability - LYMP2-006 (AID 978); also: series mostly up to about 92 µM; nearly all actives have a fitted effect of over 60% in size
# How it was run: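 Human lymphoblastoid cells, 2500 per well, were preincubated 5 hr at 37 C, then exposed to compounds for 24 hr at 37 C in complete medium. Viability was read as intracellular ATP by CellTiter-Glo luminescence; AC50 from Hill-equation fits of qHTS concentration-response data.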
# [4] = Cell Viability - LYMP2-007 (AID 979);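 also: cells exposed to compound for 24 h before reading; nearly all actives have a fitted effect of over 60% in size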
# How it was run: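 qHTS cytotoxicity: 2500 cells/well, 5 hr 37 C settle, compound 24 hr 37 C, CellTiter-Glo 30 min RT, luminescence. Decrease in ATP = toxicity. AC50 by standard Hill equation; tetraoctylammonium bromide positive control.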
# [5] = Cell Viability - LYMP2-008 (AID 980); also: nearly all actives have a fitted effect of over 60% in size
# How it was run: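 Luminescent ATP read-out (CellTiter-Glo, 30 min RT) after 24 hr compound exposure at 37 C of human lymphoblastoid cells in complete medium. Decrease in ATP taken as cytotoxicity; AC50 derived by standard Hill fit of qHTS concentration-response data.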
# [6] = Cell Viability - LYMP2-012 (AID 982);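 also: cellular ATP by luciferase luminescence where a drop means cytotoxicity; cells exposed to compound for one day before reading; nearly all actives have a fitted effect of over 55% in size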
# [7] = Cell Viability - LYMP2-014 (AID 983); also: series mostly up to about 92 µM; nearly all actives have a fitted effect of over 50% in size
# How it was run: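 2500 cells/well, 5 hr 37 C; cpd 24 hr 37 C, complete medium; CellTiter-Glo 30 min RT, luminescence; ATP loss = toxicity; AC50 via Hill eqn; tetraoctylammonium bromide positive control.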
# [8] = Cell Viability - LYMP2-016 (AID 984); also: nearly all actives have a fitted effect of over 55% in size
# How it was run: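 Human lymphoblastoid cells (LYMP2-016), 2500/well in complete medium, preincubated 5 hr at 37 C, then compound-treated 24 hr at 37 C. Intracellular ATP read by CellTiter-Glo luminescence after 30 min at room temperature; AC50 from Hill-equation concentration-response fits.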
# [9] = Cell Viability - LYMP2-018 (AID 985); also: nearly all actives have a fitted effect of over 50% in size
# How it was run: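 2500 cells/well; 5 hr 37 C; cmpd 24 hr 37 C, complete medium; CellTiter-Glo 30 min RT; luminescence. Tetraoctylammonium bromide positive control. AC50 via Hill fit.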
# [10] = Cell Viability - LYMP2-020 (AID 986); also: series mostly up to about 92 µM; nearly all actives have a fitted effect of over 55% in size
# How it was run: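 qHTS, 2500 cells/well; 5 hr then 24 hr compound exposure, 37 C; CellTiter-Glo luminescence after 30 min RT; ATP decrease taken as cytotoxicity; AC50 via Hill equation; tetraoctylammonium bromide positive control.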
# [11] = Cell Viability - LYMP2-022 (AID 987); also: nearly all actives have a fitted effect of over 55% in size
# How it was run: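 Luminescent ATP read-out (CellTiter-Glo, 30 min, RT) after 24 hr, 37 C compound exposure of 2500 human lymphoblastoid cells/well in complete medium. Cytotoxicity taken as concentration-dependent ATP loss; AC50 from standard Hill equation.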
# [12] = Cell Viability - LYMP2-024 (AID 988); also: nearly all actives have a fitted effect of over 60% in size
# How it was run: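 ATP-based luminescence (CellTiter-Glo, 30 min RT) after 24 h compound exposure at 37 C of 2500 lymphoblastoid cells/well; decrease in ATP taken as cytotoxicity. qHTS concentration-response fitted to standard Hill equation for AC50.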
# [13] = Cell Viability - LYMP2-026 (AID 989); also: nearly all actives have a fitted effect of over 50% in size
# How it was run: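 qHTS cytotoxicity: 2500 cells/well, 5 hr 37 C, compound 24 hr 37 C, CellTiter-Glo 30 min RT, luminescence. Tetraoctylammonium bromide positive control. AC50 via standard Hill fit.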
# [14] = Cell Viability - LYMP1-002 - Assay at 24 hr (AID 993)
# How it was run: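 CellTiter-Glo luminescence (intracellular ATP) after 24 h compound exposure, 37 C, in LYMP1-002 human lymphoblastoid cells; decreased ATP taken as cytotoxicity. AC50 from standard Hill fit of concentration-response curves.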
# [15] = Cell Viability - LYMP1-002 - Assay at 40 hr (AID 994); also: nearly all actives have a fitted effect of over 60% in size
# How it was run: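 qHTS cytotoxicity; 2500 cells/well, 5 hr 37 C settle, compound 40 hr 37 C. CellTiter-Glo, 30 min RT, luminescence (ATP). Concentration-response, Hill fit → AC50. Pos. ctrl tetraoctylammonium bromide.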
# [16] = qHTS Assay for Identification of Small Molecule Inducers of Hypoxia Response (AID 2120; active = well fitted curve in the direction sought with a large enough effect in the signal ratio, with a control signal flat, not every such curve was filed as active; the % refers to the signal ratio)
# How it was run: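 Read-out: CCF4 FRET emission ratio 460nm/530nm (excitation 405nm), converted to %Activity, with AC50 fitted across a compound titration. ME-180 cells carried an HRE-driven beta-lactamase reporter; compound exposure 17 h, 37 degrees C.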
# [17] = molecular target: Bile acid receptor (Homo sapiens) (UniProt Q96RI1); test: qHTS assay for small molecule agonists of farnesoid X receptor signaling (AID 588527; calls by dose curve; also: series mostly up to about 77 µM); settings: HEK293T FXR-UAS-bla, beta-lactamase ratio, 16 h; stronger effect = higher value
# Sequence of Bile acid receptor (Homo sapiens) (Q96RI1 whole entry, looked up): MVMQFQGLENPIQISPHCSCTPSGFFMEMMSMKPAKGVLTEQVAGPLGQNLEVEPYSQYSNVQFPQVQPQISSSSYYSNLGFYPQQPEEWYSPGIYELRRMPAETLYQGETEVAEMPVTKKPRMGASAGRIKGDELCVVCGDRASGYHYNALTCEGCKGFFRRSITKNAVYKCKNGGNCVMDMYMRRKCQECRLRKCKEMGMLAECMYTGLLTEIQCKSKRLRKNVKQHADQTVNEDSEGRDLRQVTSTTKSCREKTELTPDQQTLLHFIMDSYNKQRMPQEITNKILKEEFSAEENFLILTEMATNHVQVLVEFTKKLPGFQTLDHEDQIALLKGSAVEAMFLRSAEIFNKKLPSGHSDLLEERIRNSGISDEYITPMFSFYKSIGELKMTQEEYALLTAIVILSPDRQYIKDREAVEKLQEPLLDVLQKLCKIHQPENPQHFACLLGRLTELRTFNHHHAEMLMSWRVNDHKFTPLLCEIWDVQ
# How it was run: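 FXR-UAS-bla HEK293T, 10% dialyzed FBS; cpds up to 92 uM titration, 16 h 37 C; CCF4 dye 2 h RT; fluorescence. Normalized to chenodeoxycholic acid 100 uM (100%) and DMSO (0%); Hill fit gives EC50, efficacy.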
# [18] = molecular target: Glucocorticoid receptor (Homo sapiens) (UniProt P04150); test: qHTS assay for small molecule agonists of glucocorticoid receptor signaling (AID 588532; active = well fitted curve in the direction sought with a large enough effect in the signal ratio, with a control signal flat; the % refers to the signal ratio); settings: HeLa MMTV-bla, beta-lactamase ratio, agonist, 18 h; stronger effect = higher value; percent of dexamethasone control, DMSO zero
# Sequence of Glucocorticoid receptor (Homo sapiens) (P04150 whole entry, looked up): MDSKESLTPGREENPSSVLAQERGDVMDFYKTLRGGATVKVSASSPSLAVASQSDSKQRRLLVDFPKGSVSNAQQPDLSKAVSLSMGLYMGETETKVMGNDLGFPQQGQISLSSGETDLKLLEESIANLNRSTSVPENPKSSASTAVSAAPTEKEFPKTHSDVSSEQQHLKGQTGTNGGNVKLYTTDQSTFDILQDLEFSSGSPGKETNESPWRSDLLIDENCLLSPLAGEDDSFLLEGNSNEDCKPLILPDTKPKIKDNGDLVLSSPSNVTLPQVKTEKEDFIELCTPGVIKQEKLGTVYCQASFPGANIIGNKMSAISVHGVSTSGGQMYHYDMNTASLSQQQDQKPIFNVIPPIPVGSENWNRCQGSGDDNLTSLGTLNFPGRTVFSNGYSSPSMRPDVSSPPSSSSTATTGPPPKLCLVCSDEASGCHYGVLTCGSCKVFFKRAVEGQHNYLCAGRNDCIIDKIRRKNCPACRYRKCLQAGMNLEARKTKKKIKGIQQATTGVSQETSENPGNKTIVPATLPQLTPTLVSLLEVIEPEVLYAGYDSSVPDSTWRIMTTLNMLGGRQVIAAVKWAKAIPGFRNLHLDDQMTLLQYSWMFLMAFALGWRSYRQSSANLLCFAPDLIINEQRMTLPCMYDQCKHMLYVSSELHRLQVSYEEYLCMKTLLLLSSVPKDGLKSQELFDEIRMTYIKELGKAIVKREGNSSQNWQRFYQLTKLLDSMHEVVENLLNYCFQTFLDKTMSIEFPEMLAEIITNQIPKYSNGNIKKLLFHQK
# How it was run: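 MMTV-bla HeLa, beta-lactamase reporter; medium with 1% charcoal/dextran-stripped FBS; cpds up to 92 uM, 18 h, 37 C; CCF4 readout 460/530 nm; Hill fit → EC50, efficacy vs 0.1 uM dexamethasone = 100%.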
# [19] = molecular target: Glucocorticoid receptor (Homo sapiens) (UniProt P04150); test: qHTS assay for small molecule antagonists of glucocorticoid receptor signaling (AID 588533; active = well fitted inhibition curve with a large enough effect in the signal ratio, with a control signal flat, not every such curve was filed as active; the % refers to the signal ratio;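 also: cells stimulated with 2 nM dexamethasone as agonist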)
# How it was run: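 Antagonist-mode qHTS: compound titrations added to GRE-bla HeLa cells, then dexamethasone 2 nM final; 18 h, 37 C. CCF4 FRET fluorescence normalized to dexamethasone and DMSO; IC50 from Hill fit.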
# [20] = qHTS assay for small molecule antagonists of peroxisome proliferator-activated receptor delta signaling (AID 588535; active = well fitted inhibition curve with a large enough effect in the signal ratio, with a control signal flat, not every such curve was filed as active; the % refers to the signal ratio;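 as to max response: cells co-treated with a PPAR-delta agonist as stimulator during compound exposure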); settings: HEK293T PPARd-UAS-bla, beta-lactamase FRET ratio, 18 h; 460 nm channel
# How it was run: (§1)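 Compounds tested in titration on PPAR-delta-UAS-bla HEK293T cells grown in charcoal/dextran-stripped serum (2%); beta-lactamase activity read via CCF4 emission at 460 and 530 nm.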
# [21] = molecular target: Peroxisome proliferator-activated receptor delta (Homo sapiens) (UniProt Q03181); test: as above
# Sequence of Peroxisome proliferator-activated receptor delta (Homo sapiens) (Q03181 whole entry, looked up): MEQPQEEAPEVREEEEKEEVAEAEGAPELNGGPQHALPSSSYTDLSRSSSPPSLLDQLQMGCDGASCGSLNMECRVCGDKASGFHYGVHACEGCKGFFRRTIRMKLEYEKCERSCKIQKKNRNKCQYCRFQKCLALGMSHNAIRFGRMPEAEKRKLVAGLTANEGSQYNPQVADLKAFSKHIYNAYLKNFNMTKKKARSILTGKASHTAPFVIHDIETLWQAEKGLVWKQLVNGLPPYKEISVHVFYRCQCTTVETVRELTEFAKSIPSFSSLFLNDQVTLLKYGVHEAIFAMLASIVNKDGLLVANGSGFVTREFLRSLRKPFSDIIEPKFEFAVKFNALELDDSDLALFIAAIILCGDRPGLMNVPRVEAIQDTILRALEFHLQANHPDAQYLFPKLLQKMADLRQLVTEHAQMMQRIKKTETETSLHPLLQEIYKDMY
# How it was run: as §1
# [22] = molecular target: Peroxisome proliferator-activated receptor gamma (Homo sapiens) (UniProt P37231); test: qHTS assay for small molecule agonists of peroxisome proliferator-activated receptor gamma signaling (AID 588536; active = well fitted curve in the direction sought with a large enough effect in the signal ratio, with a control signal flat, not every such curve was filed as active; the % refers to the signal ratio)
# Sequence of Peroxisome proliferator-activated receptor gamma (Homo sapiens) (P37231 whole entry, looked up): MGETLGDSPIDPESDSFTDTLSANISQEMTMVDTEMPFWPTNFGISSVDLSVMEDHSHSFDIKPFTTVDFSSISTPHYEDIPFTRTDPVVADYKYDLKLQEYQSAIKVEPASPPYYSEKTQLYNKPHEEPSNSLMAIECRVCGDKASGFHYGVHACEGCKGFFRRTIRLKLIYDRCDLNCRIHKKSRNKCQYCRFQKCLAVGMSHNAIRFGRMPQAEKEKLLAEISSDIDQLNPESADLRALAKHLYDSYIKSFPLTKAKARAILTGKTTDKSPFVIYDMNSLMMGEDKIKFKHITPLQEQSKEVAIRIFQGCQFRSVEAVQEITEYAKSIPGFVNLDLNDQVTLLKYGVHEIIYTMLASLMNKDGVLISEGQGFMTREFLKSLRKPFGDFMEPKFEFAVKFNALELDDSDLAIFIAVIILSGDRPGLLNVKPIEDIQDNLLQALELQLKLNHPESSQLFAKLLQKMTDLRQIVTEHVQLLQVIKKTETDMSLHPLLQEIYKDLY
# How it was run: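 Compound treatment: 16 h, 37 C, HEK293 GeneBLAzer cells. Detection: CCF4, 2 h RT. Values: Hill-fit EC50, efficacy as % of 2 uM rosiglitazone.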
# [23] = molecular target: Vitamin D3 receptor (Homo sapiens) (UniProt P11473); test: qHTS assay for small molecule antagonists of vitamin D receptor signaling (AID 588541; calls by dose curve;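 also: receptor activated by calcitriol during compound treatment; series mostly up to about 77 µM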)
# Sequence of Vitamin D3 receptor (Homo sapiens) (P11473 whole entry, looked up): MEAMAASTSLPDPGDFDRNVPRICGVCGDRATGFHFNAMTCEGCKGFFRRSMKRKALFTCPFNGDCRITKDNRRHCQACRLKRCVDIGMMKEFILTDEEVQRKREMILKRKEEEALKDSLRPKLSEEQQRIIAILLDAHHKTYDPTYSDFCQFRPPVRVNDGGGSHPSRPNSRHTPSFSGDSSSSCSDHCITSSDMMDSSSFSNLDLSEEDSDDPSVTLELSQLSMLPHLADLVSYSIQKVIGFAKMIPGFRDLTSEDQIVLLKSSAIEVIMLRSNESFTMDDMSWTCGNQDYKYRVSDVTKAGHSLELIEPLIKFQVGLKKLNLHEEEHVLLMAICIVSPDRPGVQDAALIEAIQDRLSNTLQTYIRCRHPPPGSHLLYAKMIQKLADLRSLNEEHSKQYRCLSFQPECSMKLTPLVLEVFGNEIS
# How it was run: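 VDR-UAS-bla HEK293T cells (2000/well, 2% charcoal-stripped FBS) were treated with titrated compounds plus 1-alpha,25-dihydroxyvitamin D3 (50 nM or 3 nM final) for 16 h at 37 C. CCF4 beta-lactamase fluorescence was read; Hill fits gave IC50.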
smiles,measurement,setting,value
Clc1cc(Cl)c(-c2cc(Cl)c(Cl)cc2Cl)cc1Cl,Potency,[1],inactive
same,Potency,[2],inactive
same,Potency,[3],inactive
same,Potency,[4],inactive
same,Potency,[5],inactive
same,Potency,[6],inactive
same,Potency,[7],inactive
same,Potency,[8],inactive
same,Potency,[9],inactive
same,Potency,[10],inactive
same,Potency,[11],inactive
same,Potency,[12],inactive
same,Potency,[13],inactive
same,Potency,[14],inactive
same,Potency,[15],inactive
same,outcome,[16],inactive
same,activation,[17],4.83% (inactive)
same,activation,[18],0.333% (inactive) and 5.15% (inactive)
same,Potency,[19],inactive
same,max response,[20],34.2% and 61.4%
same,Potency,[21],inactive
same,outcome,[22],inactive
same,outcome,[23],inactive

# Source: PubChem BioAssay (NCATS)
